# Ecoli rRNA inh – inhibitors of bacterial rRNA selective over humanized ribosomes. E. coli WT GFP vs humanized-ribosome RFP mutants, fluorescence, 24 h; stronger effect = lower value; DMSO median 0, no signal -100. GFP signal change (wild-type ribosome), % (concentration not given with the values). hit rate 1.6% among 350,000;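 active means significant combined selectivity score with lowered wild-type GFP, culture density cut under 30%, mutant RFP and density less affected; inactive means any of these conditions unmet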
# PAX8 inh HTS – inhibitors of PAX8 transcriptional activity in RMG-I cells; AID 652154; inhibition, % at 12.6 µM; hit rate 1.2% among 360,000; RMG-I TPO-luciferase reporter, SteadyGlo, 24 h;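 active means mean replicate inhibition at least 60% with every replicate also reaching 60%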;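 further: luciferase light reporting Pax8 driven TPO promoter activity; plate controls were median of neutral control wells for no effect and mitoxantrone controls for full effect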
# EWS-Fli block – blocks EWS/Fli oncoprotein-driven transcription; A673 NR0B1-luciferase reporter, viability-normalised; inhibition, % at 12.6 µM; hit rate 0.67% among 350,000; AID 651661;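 active means mean inhibition of at least 50% after viability correction, with every replicate also passing that limit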;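 further: firefly luciferase signal divided by Alamar Blue viability fluorescence both relative to DMSO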
# PGC1a acetyl inh – lowers PGC1a acetylation signal in U2OS cells. AlphaScreen anti-acetyl-lysine; with virally co-expressed GCN5 acetyltransferase. inhibition, % at 15.6 µM. hit rate 0.17% among 350,000;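 active means every replicate shows inhibition of at least 40%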;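 further: 0% = neutral control wells and 100% = positive control wells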
# LGR2 antag – blocks bursicon-induced cAMP signaling via Drosophila LGR2 | inhibition, % at 9.99 µM | hit rate 0.35% among 380,000 | HEK293 LGR2, CRE-luciferase, bursicon-stimulated, 4 h;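 active means drop in luminescence signal, shown as inhibition above about 50% in the replicate tests, limit read from the data, passing the limit was not always enough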;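 further: agonist challenge used bursicon conditioned medium at about half maximal strength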
# SIRT5 inh – inhibitors of human sirtuin-5 desuccinylase. Q9NXA8. Purified SirT5, succinyl-peptide AMC, trypsin-coupled fluorescence. inhibition, % at 15 µM. hit rate 1.1% among 330,000. AID 652115; in the data active means inhibition above about 15%
# Target sequence (Q9NXA8 whole entry, looked up): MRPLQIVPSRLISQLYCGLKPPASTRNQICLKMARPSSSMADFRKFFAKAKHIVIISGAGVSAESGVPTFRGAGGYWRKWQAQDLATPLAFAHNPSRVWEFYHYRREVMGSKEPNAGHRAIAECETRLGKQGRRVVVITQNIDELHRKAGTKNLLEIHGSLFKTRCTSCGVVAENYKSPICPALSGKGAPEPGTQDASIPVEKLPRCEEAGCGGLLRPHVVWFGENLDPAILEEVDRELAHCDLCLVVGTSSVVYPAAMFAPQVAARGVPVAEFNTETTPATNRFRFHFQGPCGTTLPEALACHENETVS
# * hit, by the source's call; ? = inconclusive; nt = no result shown. A selection: hits, their analogues and other compounds. The true share with any hit is near 3.4%.
SMILES,Ecoli rRNA inh,PAX8 inh HTS,EWS-Fli block,PGC1a acetyl inh,LGR2 antag,SIRT5 inh
CCOc1ccc(CN2CCN(C(=O)c3cccc(F)c3)CC2)cc1,-9,nt,17,4,8,19*
NS(=O)(=O)c1ccc(N/N=C/c2ccc(O)c(O)c2O)c([N+](=O)[O-])c1,2,24,-24,5,10,16*
O=C(CSc1nnc(-c2c[nH]c3ccccc23)o1)N1c2ccccc2CCc2ccccc21,-9,nt,7,-11,11,6
Cc1ccc(NC(=O)Nc2ccc3c(c2)C(=O)N(C)[C@@H]2CC[C@H](CC(=O)NCC(F)(F)F)O[C@@H]2CO3)cc1,-8,-14,-15,nt,2,-2
CN(CCO)c1cc(Sc2nc3ccccc3s2)c2nonc2c1[N+](=O)[O-],2,nt,53*,16,-24,-2
CCCc1cn(CC[C@H]2CC[C@H](NC(=O)CCN3CCCCC3)[C@@H](CO)O2)nn1,4,-7,-6,3,13,-1
C[C@H](CO)N1C[C@H](C)[C@@H](CN(C)C(=O)NC2CCCCC2)Oc2ccc(NC(=O)Nc3ccc(C(F)(F)F)cc3)cc2CC1=O,2,59,9,-1,-5,-1
Cc1c(NC(=O)C(C)OC(=O)c2c3c(nc4ccccc24)CCC3)c(=O)n(-c2ccccc2)n1C (stereo not drawn),8,73*,8,nt,-13,-4
CC(C)NC(=O)N(C)C[C@H]1OCCCC[C@@H](C)Oc2ccc(NC(=O)C3CCCCC3)cc2C(=O)N([C@@H](C)CO)C[C@H]1C,0,18,nt,-3,-9,5
O=C(C[C@@H]1C[C@@H]2c3cc(NS(=O)(=O)c4ccc(F)cc4)ccc3O[C@@H]2[C@H](CO)O1)NCC(F)(F)F,2,-13,5,9,5,-3
CCNc1nc(NCC)nc(-n2nc(C)cc2C)n1,-42*,nt,15,7,nt,-1
COc1ccc(-c2cc(C)nc3c(-c4ccccc4)cnn23)cc1,8,-94,2,nt,?,-4
CCn1c(SCc2cccc(F)c2)nc2c(c1=O)SCC2,-35*,12,10,-15,-4,-3
C[C@@H]1CCCCO[C@@H](CN(C)C(=O)c2ccccc2)[C@@H](C)CN([C@H](C)CO)C(=O)c2cc(NC(=O)Nc3ccc(C(F)(F)F)cc3)ccc2O1,0,15,-13,13,6,-4
CCOC(=O)C(=Cc1cc(=O)c(OC)co1)C(=O)OCC,nt,22,70*,nt,?,-6
Cc1noc(C)c1S(=O)(=O)Nc1ccc2c(c1)C(=O)N([C@@H](C)CO)C[C@H](C)[C@@H](CN(C)C(=O)Cc1ccccc1)OCCCC[C@H](C)O2,-1,-3,8,11,-3,2
O=c1c(/C=N/O)c(Nc2ccccc2)nc2ccccn12,-20*,nt,12,4,-2,1
C=C(C)c1cccc(C(C)(C)NC(=O)N2CCN(c3ccccc3OC)CC2)c1,8,106*,18,-4,-6,-6
CO[C@H]1CN(C)C(=O)c2cc(NC(=O)C3CCOCC3)ccc2OC[C@@H](C)N(C(=O)c2ccccc2)C[C@H]1C,3,nt,0,-30,-7,nt
COc1cccc(N2CCN(C(=O)c3cn(Cc4ccccc4)nc3-c3cccnc3)CC2)c1,-2,52,57*,10,26,0
C[C@@H]1CN([C@H](C)CO)C(=O)c2cccc(NS(=O)(=O)c3ccccc3)c2O[C@@H]1CN(C)Cc1ccc(-c2ccccc2)cc1,-1,nt,1,6,4,8
CCCC(=O)Nc1ccc2c(c1)C(=O)N(C)C[C@H](OC)[C@@H](C)CN(CC1CCCC1)[C@@H](C)CO2,-2,nt,1,-4,-5,11
Cc1ccnc(NC(=O)CCC(=O)N(Cc2ccco2)C(C(=O)NC(C)C)c2ccc(F)cc2)c1 (stereo not drawn),0,-15,-7,nt,13,100*
CC(=O)N(C)C[C@@H]1Oc2c(NS(C)(=O)=O)cccc2C(=O)N(C)C[C@@H]1C,3,nt,nt,nt,nt,nt
CN(C)C(=O)c1cc(C(=O)c2ccc(C(F)(F)F)cc2F)c[nH]1,9,-10,-17,13,29,34*
SMILES,Ecoli rRNA inh,PAX8 inh HTS,EWS-Fli block,PGC1a acetyl inh,LGR2 antag,SIRT5 inh
Oc1c(Cl)cc(Cl)cc1/C=N/NC(=S)NC1CC2C=CC1C2 (stereo not drawn),-31*,54,39,7,-18,0
O=C(Nc1cc(Cl)ccc1F)c1ccc(-n2cncn2)c([N+](=O)[O-])c1,-3,-8,-7,nt,-4,11
CCN(CC)C(=O)[C@H]1C[C@H](CC(=O)NCc2cccc(C(F)(F)F)c2)C(=O)N2CCc3c([nH]c4ccc(Cl)cc34)[C@]12C,11,76*,22,-3,24,3
COc1ccc(S(=O)(=O)N2CC[C@@H]3[C@@H](CO)Nc4ccc(-c5cccc(C#N)c5)cc4[C@@H]32)cc1,-12,33,54*,-20,-11,3
CC1(C(=O)Nc2cccc(C(F)(F)F)c2)Cc2c(-c3cccc(C(F)(F)F)c3)ccnc2O1 (stereo not drawn),8,-1,6,2,13,21*
N#Cc1cc(C(=O)c2cc(F)ccc2O)cn(Cc2ccccc2)c1=O,-24*,14,-3,5,0,1
CN(C)CC(=O)Nc1ccc2c(c1)[C@H]1C[C@H](CC(=O)NCc3cc(F)ccc3F)O[C@H](CO)[C@H]1O2,1,1,-4,4,2,-1
CO[C@H]1CN(C)C(=O)c2cc(NS(=O)(=O)c3ccc(Cl)cc3)ccc2OC[C@H](C)N(C)C[C@H]1C,-1,6,5,-6,6,-2
O=[N+]([O-])c1ccc(N/N=C/c2cccc(O)c2O)cc1,-31*,-31,-36,nt,-121,1
CC(=O)Nc1ccc(NC(=O)c2nc(S(=O)(=O)Cc3ccccc3)ncc2Cl)cc1,-2,94*,nt,nt,-13,-3
N#CCCn1nc(Cc2cccc3ccccc23)c(C#N)c1N,-10,0,-3,nt,-13,nt
COc1ccccc1S(=O)(=O)N1CC[C@H]2[C@H](CO)Nc3ccc(-c4cccc(C#N)c4)cc3[C@H]21,-12,-12,-6,-12,-18,nt
Cc1ccc(S(=O)(=O)N[C@@H]2C=C[C@H](CC(=O)NCc3ccccc3F)O[C@H]2CO)cc1,1,-11,-3,4,-11,-3
CCCC(=O)Nc1ccc2c(c1)OC[C@H](C)N(C(=O)CC)C[C@@H](C)[C@H](OC)CN(C)C2=O,1,-6,9,13,-2,0
CCC(=O)Nc1ccc2c(c1)C(=O)N(C)C[C@H](OC)[C@@H](C)CN(C(=O)c1ccc(F)cc1)[C@@H](C)CO2,-1,nt,3,6,4,0
COc1ccc2nc(C)cc(C(=O)O)c2c1,nt,nt,nt,6,6,nt
COc1ccc(/C=N/Nc2nc3ccccc3[nH]2)c(OC)c1OC,-27*,-106,-43,?,28,0
CC(C)NC(=O)N(C)C[C@H]1Oc2ncc(C#Cc3ccncc3)cc2C(=O)N([C@@H](C)CO)C[C@@H]1C,0,nt,-1,-5,6,1
C[C@@H]1CCCCO[C@H](CN(C)CC2CCCCC2)[C@H](C)CN([C@H](C)CO)C(=O)c2cc(NC(=O)C3CCCCC3)ccc2O1,4,-5,5,18,16,2
COc1ccc(NC(=O)N(C)C[C@@H]2Oc3ncc(-c4cccnc4)cc3C(=O)N([C@@H](C)CO)C[C@@H]2C)cc1,5,19,-13,-3,0,3
COc1cccc(NC(=O)c2ccccc2)c1,6,-146,-91,nt,-41,32*
